Experimental data as given in PubChem BioAssay (EPA / NIEHS).
Records with an inconclusive call do not appear. Activity calls are given as the source filed them. The calls were made as follows, unless noted: active = hit-call score of the fitted dose curve at least 0.9, where 1 is the maximum; inactive = score below 0.9.

Tests used:
[1] = ATG_TCF_b_cat_CIS: Attagene CIS-FACTORIAL HepG2 Assay for human T-Cell-Factor with beta-catenin (TCF/b-cat) (AID 2282965); conditions: HepG2 TCF/beta-catenin cis-reporter transcription, actives raise or lower the signal
Method in brief: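 Using capillary electrophoresis as the read-out, labelled reporter cDNA fragments from transiently transfected HepG2 were sized and quantified. Exposure lasted 24 hours; activity in either direction was referenced to DMSO.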

[2] = ATG_TAL_CIS: Attagene CIS-FACTORIAL HepG2 Assay for human TAL Basal Promoter (AID 2282966); conditions: HepG2 Attagene cis-factorial TAL promoter reporter; actives raise or lower the signal;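 also: background control endpoint measuring basal TAL promoter reporter mRNA not a specific factor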
Method in brief: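 Endogenous transcription-factor activity is sensed in HepG2 cells through transfected cis-promoter reporter constructs. After 24 h dosing, reporter transcripts are quantified by RT-PCR and capillary electrophoresis. Gain or loss of signal is fitted relative to DMSO.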

[3] = ATG_TGFb_CIS: Attagene CIS-FACTORIAL HepG2 Assay for human Transforming Growth Factor (TGF) (AID 2282967); conditions: HepG2 Attagene CIS TGFb reporter, mRNA transcription; actives raise or lower the signal
Method in brief: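 After a 24-hour incubation with compound, transfected HepG2 cells were lysed for RNA; reporter cDNA was amplified, fluorescently end-labeled and separated by CE. DMSO served as baseline for bidirectional fits.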

[4] = ATG_VDRE_CIS: Attagene CIS-FACTORIAL HepG2 Assay for human Vitamin D Receptor Element (VDRE) (AID 2282968); conditions: HepG2 VDRE cis-reporter transcription, actives raise or lower the signal
Method in brief: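 Steps: transfect HepG2 with multiple reporter transcription units; dose chemicals 24 h; isolate RNA; RT-PCR; label with 6-FAM primer extension; HpaI digest; capillary electrophoresis. Curves fitted both directions against DMSO.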

[5] = biological target: Estrogen receptor (Homo sapiens) (UniProt P03372); test: ATG_ERa_TRANS: Attagene TRANS-FACTORIAL HepG2 Assay for human Estrogen Receptor alpha (ERa) (AID 2282970; active = hit-call score of the fitted dose curve at least 0.9, where 1 is the maximum); conditions: HepG2 Attagene TRANS ERa GAL4 reporter, mRNA
Sequence of Estrogen receptor (Homo sapiens) (P03372 whole entry, looked up, the tested form may be a part): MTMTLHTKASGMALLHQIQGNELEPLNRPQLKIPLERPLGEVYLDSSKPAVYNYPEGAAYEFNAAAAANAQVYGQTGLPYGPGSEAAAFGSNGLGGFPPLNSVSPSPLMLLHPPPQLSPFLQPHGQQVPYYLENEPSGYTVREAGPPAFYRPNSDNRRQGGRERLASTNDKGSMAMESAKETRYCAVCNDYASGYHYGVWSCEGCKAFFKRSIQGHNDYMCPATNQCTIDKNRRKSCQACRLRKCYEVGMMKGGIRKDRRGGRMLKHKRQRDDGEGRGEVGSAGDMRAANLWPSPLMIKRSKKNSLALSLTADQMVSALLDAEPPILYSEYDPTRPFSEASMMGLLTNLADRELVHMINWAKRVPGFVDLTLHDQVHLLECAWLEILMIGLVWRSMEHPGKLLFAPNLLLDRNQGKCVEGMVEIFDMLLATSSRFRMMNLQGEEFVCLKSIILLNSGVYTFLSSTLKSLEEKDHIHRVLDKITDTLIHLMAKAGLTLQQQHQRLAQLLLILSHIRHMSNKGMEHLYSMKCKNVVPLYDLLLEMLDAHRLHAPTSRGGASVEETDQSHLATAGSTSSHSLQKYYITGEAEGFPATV
Method in brief: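 Transfected HepG2 cells carrying GAL4-UAS-driven reporter units were dosed for 24 hours. Total RNA was reverse-transcribed, reporter sequences PCR-amplified, FAM-labelled, HpaI-digested and resolved by capillary electrophoresis. Increases over DMSO control defined activity.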

[6] = biological target: Steroid hormone receptor ERR1 (Homo sapiens) (UniProt P11474); test: ATG_ERRa_TRANS: Attagene TRANS-FACTORIAL HepG2 Assay for human Estrogen-Related Receptor alpha (ERRa) (AID 2282971; active = hit-call score of the fitted dose curve at least 0.9, where 1 is the maximum); conditions: HepG2 Attagene TRANS reporter, ERRa transactivation
Sequence of Steroid hormone receptor ERR1 (Homo sapiens) (P11474 whole entry, looked up, the tested form may be a part): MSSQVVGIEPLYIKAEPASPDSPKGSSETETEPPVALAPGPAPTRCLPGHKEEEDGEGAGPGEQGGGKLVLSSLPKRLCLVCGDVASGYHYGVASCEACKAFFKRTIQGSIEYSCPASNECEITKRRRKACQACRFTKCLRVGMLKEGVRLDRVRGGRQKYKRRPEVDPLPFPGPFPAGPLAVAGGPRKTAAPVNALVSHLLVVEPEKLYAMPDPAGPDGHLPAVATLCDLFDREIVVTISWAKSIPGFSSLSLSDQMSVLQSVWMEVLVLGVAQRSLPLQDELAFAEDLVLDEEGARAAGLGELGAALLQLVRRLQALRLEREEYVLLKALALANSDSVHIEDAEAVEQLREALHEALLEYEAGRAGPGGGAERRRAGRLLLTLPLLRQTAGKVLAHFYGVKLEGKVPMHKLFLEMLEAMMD
Method in brief: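 HepG2 cells were transiently transfected with multiple GAL4-UAS reporter units, then dosed with compound for 24 h. Total RNA was reverse-transcribed, reporter cDNA PCR-amplified and fluorescently labelled, and fragments resolved by capillary electrophoresis; induction was compared with DMSO.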

[7] = ATG_M_19_TRANS: Attagene TRANS-FACTORIAL HepG2 Assay for M19 Transcription Factor (Internal Marker) (AID 2282974; active = hit-call score of the fitted dose curve at least 0.9, where 1 is the maximum); conditions: HepG2 Attagene TRANS-FACTORIAL M19 internal marker reporter
Method in brief: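 Using RT-PCR and capillary electrophoresis, reporter mRNA from transiently transfected human HepG2 cells was quantified following 24 h exposure; activity was fitted in the positive direction against DMSO.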

[8] = biological target: Estrogen-related receptor gamma (Homo sapiens) (UniProt P62508); test: ATG_ERRg_TRANS: Attagene TRANS-FACTORIAL HepG2 Assay for human Estrogen-Related Receptor gamma (ERRg) (AID 2282977; active = hit-call score of the fitted dose curve at least 0.9, where 1 is the maximum;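 also: hits increase reporter signal over DMSO so potencies reflect activators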); conditions: HepG2 Attagene TRANS reporter, ERRg transactivation
Sequence of Estrogen-related receptor gamma (Homo sapiens) (P62508 whole entry, looked up, the tested form may be a part): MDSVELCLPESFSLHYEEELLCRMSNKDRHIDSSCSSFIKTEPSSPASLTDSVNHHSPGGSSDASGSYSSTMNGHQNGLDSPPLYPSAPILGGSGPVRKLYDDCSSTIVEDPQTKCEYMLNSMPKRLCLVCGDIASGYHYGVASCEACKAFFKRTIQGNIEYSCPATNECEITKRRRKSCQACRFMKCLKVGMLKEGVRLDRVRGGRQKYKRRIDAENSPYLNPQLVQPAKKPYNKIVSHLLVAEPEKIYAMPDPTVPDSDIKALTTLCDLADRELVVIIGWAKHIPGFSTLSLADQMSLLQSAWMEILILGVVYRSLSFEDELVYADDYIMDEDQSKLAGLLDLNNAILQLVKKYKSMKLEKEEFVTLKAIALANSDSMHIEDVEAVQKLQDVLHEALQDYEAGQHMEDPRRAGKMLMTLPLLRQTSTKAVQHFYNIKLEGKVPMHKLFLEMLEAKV
Method in brief: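 Exogenous NR-Gal4 chimera activity measured as reporter transcript induction after 24 h in transiently transfected HepG2 cells. RNA reverse-transcribed, PCR-amplified, 6-FAM-labelled and resolved by capillary electrophoresis; increase over DMSO baseline.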

[9] = biological target: Glucocorticoid receptor (Homo sapiens) (UniProt P04150); test: ATG_GR_TRANS: Attagene TRANS-FACTORIAL HepG2 Assay for human Glucocorticoid Receptor (GR) (AID 2282978; active = hit-call score of the fitted dose curve at least 0.9, where 1 is the maximum;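 also: activators score as hits since higher reporter transcript over DMSO is fitted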); conditions: HepG2 Attagene TRANS GR reporter, mRNA transcription
Sequence of Glucocorticoid receptor (Homo sapiens) (P04150 whole entry, looked up, the tested form may be a part): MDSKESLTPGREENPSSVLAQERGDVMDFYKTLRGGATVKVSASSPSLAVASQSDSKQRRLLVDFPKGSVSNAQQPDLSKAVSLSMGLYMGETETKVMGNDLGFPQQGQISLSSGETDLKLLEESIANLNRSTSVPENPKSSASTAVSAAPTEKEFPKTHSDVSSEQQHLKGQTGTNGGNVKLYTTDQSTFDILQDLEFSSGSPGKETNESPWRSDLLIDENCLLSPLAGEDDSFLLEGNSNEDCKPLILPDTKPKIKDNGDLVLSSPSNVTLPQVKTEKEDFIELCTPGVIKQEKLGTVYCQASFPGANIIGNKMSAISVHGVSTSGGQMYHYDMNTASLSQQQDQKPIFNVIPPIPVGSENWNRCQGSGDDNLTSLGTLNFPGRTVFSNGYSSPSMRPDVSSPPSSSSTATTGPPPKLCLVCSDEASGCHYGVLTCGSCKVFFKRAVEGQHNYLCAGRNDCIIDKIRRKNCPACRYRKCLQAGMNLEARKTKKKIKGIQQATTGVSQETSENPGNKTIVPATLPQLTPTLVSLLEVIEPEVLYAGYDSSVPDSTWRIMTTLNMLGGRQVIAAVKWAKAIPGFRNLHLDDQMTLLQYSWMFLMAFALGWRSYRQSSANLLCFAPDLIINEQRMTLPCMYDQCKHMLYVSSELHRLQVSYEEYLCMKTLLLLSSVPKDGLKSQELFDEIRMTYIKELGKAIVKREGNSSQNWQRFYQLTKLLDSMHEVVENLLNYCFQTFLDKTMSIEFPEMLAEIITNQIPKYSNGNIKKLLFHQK
Method in brief: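 Exogenous NR-GAL4 fusion activity was assessed through induced GAL4-UAS reporter transcripts in transfected human HepG2 cells, quantified after 24 h by RT-PCR and fluorescent capillary electrophoresis with DMSO as baseline.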

[10] = biological target: X-box-binding protein 1 (Homo sapiens) (UniProt P17861); test: ATG_Xbp1_CIS: Attagene CIS-FACTORIAL HepG2 Assay for human X-box Binding Protein 1 (XBP1) (AID 2282972); conditions: HepG2 XBP1 cis-element reporter, Attagene multiplex; actives raise or lower the signal
Sequence of X-box-binding protein 1 (Homo sapiens) (P17861 whole entry, looked up): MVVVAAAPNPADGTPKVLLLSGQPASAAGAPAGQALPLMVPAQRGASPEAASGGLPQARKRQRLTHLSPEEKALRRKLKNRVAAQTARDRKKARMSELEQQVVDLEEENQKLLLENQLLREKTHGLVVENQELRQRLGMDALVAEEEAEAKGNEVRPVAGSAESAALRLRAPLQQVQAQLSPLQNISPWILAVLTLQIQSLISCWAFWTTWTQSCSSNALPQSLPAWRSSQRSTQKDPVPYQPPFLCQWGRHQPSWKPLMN
Method in brief: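 Multiplexed cis-reporter readout in transfected HepG2 liver cells. Exposure lasted 24 hours. Activity in either direction was fitted against DMSO as negative control and baseline.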

Measured: AC50

O=C(O)Cc1ccccc1Nc1c(Cl)cccc1Cl
active: [1] 40.6 µM | [4] 16.2 µM
inactive: [2] | [3] | [5]

Cc1ccc(C)c(O)c1C
inactive: [1] | [2] | [3] | [4] | [5]

COc1ccc(S(=O)(=O)N2C(=O)[C@@](c3ccccc3OC)(N3C[C@H](O)C[C@H]3C(=O)N(C)C)c3cc(Cl)ccc32)c(OC)c1
active: [1] 42.1 µM | [2] 177 µM | [3] 145 µM | [4] 19.8 µM

COc1cc(C=O)ccc1O
inactive: [1] | [2] | [3] | [4] | [5]

CCCCc1ccc2c(n1)[C@@H](c1ccc(OC)cc1C[C@H](C)C(=O)O)[C@H](C(=O)O)[C@H]2c1ccc2c(c1)OCO2
inactive: [1] | [2] | [3] | [4]

CC(=O)OCCOCCOCCOC(C)=O
inactive: [1] | [2] | [3] | [4] | [5]

NS(=O)(=O)c1cc2c(cc1Cl)NCNS2(=O)=O
inactive: [1] | [2] | [3] | [5] | [6] | [7] | [8] | [9]
active: [4] 4.41 µM

CCCCCCCCCCCCCO
inactive: [2] | [3] | [4] | [6] | [10] | [9]
active: [1] 34.3 µM | [5] 65.7 µM

COCCOC[C@H](CC1(C(=O)NC2CCC(C(=O)O)CC2)CCCC1)C(=O)Oc1ccc2c(c1)CCC2 (stereo partly drawn)
active: [4] 48.5 µM
inactive: [1] | [2] | [3] | [5] | [6] | [10] | [8] | [9]

Cc1cccc([N+](=O)[O-])c1C
active: [5] 44.3 µM
inactive: [1] | [2] | [3] | [4] | [10]

CCOC(=O)C(C)(C)Oc1ccc(Cl)cc1
inactive: [1] | [2] | [3] | [4] | [5] | [6]

COc1cc(/C=C/C(=O)CC(=O)/C=C/c2ccc(O)c(OC)c2)ccc1O
inactive: [2] | [3] | [5] | [6] | [8]
active: [1] 27.4 µM | [4] 33.4 µM

CCCCCC(=O)O
inactive: [1] | [2] | [3] | [4] | [5] | [6] | [7] | [8]

COc1cccc2c1C(=O)c1c(O)c3c(c(O)c1C2=O)C[C@@](O)(C(=O)CO)C[C@@H]3O[C@H]1C[C@H](N)[C@H](O)[C@H](C)O1
active: [1] 1.26 µM | [4] 0.318 µM
inactive: [2] | [3] | [5] | [6] | [8]

Cc1ccc(Cl)cc1
inactive: [1] | [2] | [3] | [4] | [5] | [10]

CCc1c(C(=O)NN2CCCCC2)nn(-c2ccc(Cl)cc2Cl)c1-c1ccc(Br)cc1
active: [1] 3.53 µM | [4] 1.38 µM
inactive: [2] | [3] | [5] | [6] | [10]

CN1CCCC1=O
inactive: [1] | [2] | [3] | [4] | [5]

Oc1ccc2c(c1)OC[C@@H](N1CCC(O)(c3ccc(F)cc3)CC1)[C@H]2O
active: [3] 64.6 µM | [4] 30.1 µM | [5] 6.61 µM
inactive: [1] | [2]

C1CCC(SSC2CCCCC2)CC1
inactive: [1] | [2] | [3] | [4]
active: [5] 27.4 µM

CC1=C(/C=C/C(C)=C/C=C/C(C)=C/CO)C(C)(C)CCC1
inactive: [2] | [3]
active: [1] 25.9 µM | [4] 1.85 µM | [5] 4.28 µM

CC1(C)NC(=O)NC1=O
inactive: [1] | [2] | [3] | [4] | [6] | [9]
active: [5] 26.3 µM

CCCCCCCCCCO
inactive: [2] | [3] | [4] | [5]
active: [1] 166 µM | [10] 160 µM

CCCCOC(=O)CCCCCCCCC(=O)OCCCC
inactive: [2] | [3] | [4] | [5] | [10]
active: [1] 146 µM

CNC(=O)[C@H]1O[C@@H](n2cnc3c(NCc4cc(Cl)ccc4OCc4cc(C)no4)ncnc32)[C@H](O)[C@@H]1N
inactive: [1] | [2] | [3] | [4]

CCCCCCCC=O
inactive: [1] | [2] | [3] | [4] | [5] | [10]

NC(=O)Cn1c(=O)cc(CCN2CCN(c3nccc4sccc34)CC2)c2ccc(F)cc21
inactive: [2] | [3] | [4] | [5] | [6] | [8] | [9]
active: [1] 30.9 µM

CCCCN(CCCC)CCCC
inactive: [1] | [2] | [3] | [4] | [5]

C[C@]12C=CC(=O)C=C1CC[C@@H]1[C@@H]2C(=O)C[C@@]2(C)[C@H]1CC[C@]2(O)C(=O)CO
active: [5] 58.3 µM
inactive: [1] | [2] | [3] | [4]
